SMN2 splice enh – qHTS Assay for Enhancers of SMN2 Splice Variant Expression. AID 1458, 2008. 210,000 tested, 2.8% active. HEK293 SMN2-luciferase splicing reporter, luminescence, 30-36 h. Potency, µM (series often up to 46.1 µM), inactives show at the top dose activity change, positive = activation, most hits filed as activators; note: % of control where 0% means no effect; nearly all actives have a fitted effect of over 55% in size
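qHTS luciferase splicing reporter: luminescence rises when SMN2 exon 7 is included in transfected HEK293 cells. Compound exposure lasted 30-36 h at 37C, with 4.5 mM final sodium butyrate as control, followed by a ONE-Glo read.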
NPC1 promoter act – qHTS Assay for NPC1 Promoter Activators; Huh7 NPC1 promoter luciferase reporter, 24 h; 320,000 tested, 2.4% active; Potency, µM (highest dose often 9.22 µM), inactives show top-dose activation, actives largely listed as activators; note: % of control where 0% means no effect; nearly all actives have a fitted effect of over 60% in size
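Compounds in DMSO were transferred onto Huh7 NPC1-luciferase reporter cells pre-incubated 2 h; after 24 h at 37 °C, Amplite reagent was dispensed and luminescence recorded 10 min later.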
Rab9 promoter act – qHTS Assay for Rab9 Promoter Activators; 320,000 tested, 2.8% active; Potency, µM (top dose mostly 9.22 µM), without a hit: top-dose activation, negative = inhibition, usual class: activators; Huh7 Rab9 promoter-luciferase reporter, luminescence, 24 h; note: % of control where 0% means no effect; nearly all actives have a fitted effect of over 60% in size
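Luciferase signal after 10 min detection reagent at ambient indicates Rab9 promoter upregulation; stably transfected Huh7 cells were treated 24 h with compound in DMSO at 37 °C, 5% CO2.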
FLuc counter – qHTS profiling assay for firefly luciferase inhibitor/activator using purifed enzyme and Km concentrations of substrates (counterscreen for miR-21 project). 360,000 tested, 6.9% active. Luciferin 4-monooxygenase (Photinus pyralis), P08659. purified FLuc, Km substrates, luminescence inhibition. Potency, µM (series often up to 57.5 µM), without a hit: at the highest dose activity change, negative = inhibition, actives largely listed as inhibitors. AID 588342, 2011;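 note: plate controls were vehicle for no effect and reference inhibitor for full effect; nearly all actives have a fitted effect of over 55% in size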
Target sequence (P08659 whole entry, looked up): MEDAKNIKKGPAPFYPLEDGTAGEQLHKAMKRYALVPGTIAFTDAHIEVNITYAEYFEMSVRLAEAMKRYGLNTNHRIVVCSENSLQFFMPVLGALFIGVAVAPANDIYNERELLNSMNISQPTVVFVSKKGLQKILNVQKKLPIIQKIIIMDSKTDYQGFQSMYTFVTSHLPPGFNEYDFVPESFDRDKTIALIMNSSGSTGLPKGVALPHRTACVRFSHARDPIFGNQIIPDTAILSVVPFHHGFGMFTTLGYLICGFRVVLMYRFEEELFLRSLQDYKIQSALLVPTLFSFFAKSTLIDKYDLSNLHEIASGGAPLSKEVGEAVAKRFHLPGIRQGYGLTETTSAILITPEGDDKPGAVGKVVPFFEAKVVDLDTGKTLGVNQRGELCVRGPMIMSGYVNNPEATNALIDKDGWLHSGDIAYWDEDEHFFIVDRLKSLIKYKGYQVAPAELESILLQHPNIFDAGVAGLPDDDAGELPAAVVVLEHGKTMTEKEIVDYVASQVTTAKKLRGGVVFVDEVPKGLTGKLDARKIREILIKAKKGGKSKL
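Purified P. pyralis luciferase, 10 nM final, with Km-level 10 uM D-luciferin and 10 uM ATP in 50 mM Tris acetate pH 7.5, 10 mM Mg acetate, 0.01% Tween-20, 0.05% BSA; 6-point qHTS titration about 60 µM downward; luminescence read.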
ELG1 genotox – qHTS screen for small molecules that induce genotoxicity in human embryonic kidney (HEK293T) cells expressing luciferase-tagged ELG1. HEK293T ELG1-luciferase reporter, luminescence, 16 h. Potency, µM (series often up to 46 µM), without a hit: at the top dose activity change, positive = activation, hits mostly activators. 330,000 tested, 1.3% active; note: % of control where 0% means no effect; nearly all actives have a fitted effect of over 60% in size
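Quantitative HTS format in 1536-well plates. HEK293T ELG1-luciferase reporter cells receive test compound and are incubated 16 hr at 37 °C, 5% CO2; ONE-Glo added, 30 min room temperature, then luminescence read.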
Starred values were filed as active, the others as inactive; ? = inconclusive; . = not tested or not shown; [ ] = dose if it differs, or a comment. Most compounds without a hit are left out; they make up all but 7.4% or so of the library. Calls come from the whole dose curve; as a rule, active = well fitted curve in the direction sought with a large enough effect; inconclusive = small, poorly fitted or top-dose-only effect, or another doubt; inactive = no such curve, though single readings can be large; an effect the other way counts as inactive or inconclusive. Potency is the fitted concentration of half-maximal effect.

SMILES	SMN2 splice enh	NPC1 promoter act	Rab9 promoter act	FLuc counter	ELG1 genotox
COc1ccc(/C=N/NC(=O)c2cc3cc(OC)c(OC)cc3[nH]2)cc1	.	-2%	0%	?	1%
S=C(NCC1CCCO1)N1CCc2ccccc2C1 (centres undefined)	.	8%	2%	-14%	-5%
CC(C)OC(=O)Cc1nc2sc(-c3ccccc3)cc2c(=O)[nH]1	.	?	4.5µM*	17µM*	?
CC1=NN(c2ccccc2)C(=O)/C1=C/C=C/c1ccc(N(C)C)cc1	-19%	2%	6%	4.8µM*	-8%
Fc1cccc(Cl)c1/C=C/c1cnc2ccccc2n1	.	?	4µM*	0.13µM*	0.52µM*
CCOc1ncccc1C(=O)OCC(=O)c1ccc(C)c(C)c1	?	?	?	11µM*	9%
Cc1onc(-c2ccccc2)c1C(=O)Nc1ccc2c(c1)OCO2	-10%	5%	-1%	1%	-4%
COc1ccc(/C=C2\Sc3ccc(C(=O)N4CCOCC4)cc3N(C)C2=O)cc1	.	2%	0%	15µM*	-1%
CC(C)CCNC(=O)CCc1nnc(COc2ccccc2)o1	.	-1%	-1%	-8%	3%
COc1cccc(N=Nc2c(N)[nH]n3c(=O)cc(-c4ccccc4)nc23)c1	-86%	-1%	3%	11µM*	-8%
Cc1cccc(C)c1NC(=O)c1cccc(N2C(=O)C3CCC(C)CC3C2=O)c1 (centres undefined)	.	-3%	2%	0%	1%
COc1ccc(C(=O)COC(=O)c2ccccc2NS(=O)(=O)c2ccc(O)c([N+](=O)[O-])c2)cc1	.	-3%	0%	11µM*	0%
C=C(C)CSc1nnc2n(N)c(=O)c3ccccc3n12	18%	20%	?	17µM*	?
COc1cccc(CNC(=O)CN2C(=O)CSc3ccc(S(=O)(=O)N(C)C)cc32)c1	.	.	.	3%	.
Cc1cccc(NC(=O)c2ccccc2O)c1C	11%	?	?	13µM*	2%
Cn1ccc2ccc(C3=CC(=O)C[C@H](c4ccc(F)cc4)C3)cc21	.	-8%	-2%	-16%	-5%
C/C(CC(=O)Nc1cccc(F)c1)=N\NC(=O)c1ccncc1	.	8%	-6%	1%	-1%
CCN(CC)S(=O)(=O)c1cccc(NC(=O)COc2ccc(Cl)cc2Br)c1	-37%	0%	-3%	21µM*	-1%
O=C(NCc1ccccc1)c1ccc2c(=O)n(CC3CCCO3)c(=S)[nH]c2c1 (centres undefined)	-7%	1%	-2%	3%	0%
C/C=C\C(=O)Nc1cccc(C2=NOC3(C2)C[C@@H](C(N)=O)N(C(=O)C2(C)CC2)C3)c1 (some centres undefined)	.	-5%	-9%	-2%	3%
Nc1ccc2oc(-c3cc(Br)ccc3Cl)nc2c1	12%	-1%	3%	?	?
Cc1ccc(-n2ncc(Cl)c2C(=O)NC2CC2)cc1	.	3.2µM*	1.8µM*	11µM*	?
COc1cccc(-c2nn3c(=O)cc(CN4CCN(S(=O)(=O)c5ccc(C)cc5)CC4)nc3s2)c1	.	.	.	6%	.
CCOC(=O)CSc1ncnc2c1cnn2-c1ccc(C)cc1	25%	14%	16%	?	?
c1ccc(Oc2cnc3ccccc3n2)cc1	-27%	-1%	-9%	-18%	1%
SMILES	SMN2 splice enh	NPC1 promoter act	Rab9 promoter act	FLuc counter	ELG1 genotox
C#CCCCCCCCCCCCc1ccco1	-3%	.	.	.	.
Cc1cc(N2CCOCC2)nc2ccc(Cl)cc12	.	?	?	6µM*	?
CN1CCN(C(=S)Nc2ccc(Cl)cc2Cl)CC1	-38%	6%	14%	-15%	0%
O=S(=O)(c1ccc(-c2nc3ccccc3s2)cc1)N1CCCC1	-13%	?	2.8µM*	-12%	?
COC(=O)CNC(=O)C1CCN(C(=O)OCc2ccccc2)CC1	18%	0%	-2%	1%	0%
COc1ccc(NC(=O)C2CC(=O)OC23CCOC(C)(C)C3)cc1 (centres undefined)	9%	-2%	-1%	-1%	-1%
Cc1ccc(C(=O)Nc2ccc(N3CCOCC3)nc2)cc1	-19%	19%	19%	-17%	8%
NC(=O)c1ccc(-c2noc(-c3ccccc3F)n2)cc1	.	0.32µM*	0.32µM*	3µM*	?
Cc1cc(=O)n(CCc2ccccc2)c(O)c1C#N	1%	20%	?	13µM*	3%
Cc1cc(NCc2ccccn2)nc2ccccc12	5%	10%	6%	?	7%
COc1ccc(C(=O)N/N=C\c2coc3ccccc3c2=O)cc1	.	-3%	-5%	4.8µM*	-7%
O=C1CCC(C(=O)OCc2cc(=O)oc3ccc4ccccc4c23)=NN1	.	1%	1%	0%	0%
COc1cccc(C=O)c1OCCCOc1cccc2cccnc12	.	?	4.5µM*	?	18µM*
O=C(CSc1nc2ccccc2[nH]1)Nc1ccc2[nH]c(=O)[nH]c2c1	.	2%	1%	-13%	2%
O=C(NC(=S)Nc1ccc(N2CCOCC2)cc1)c1ccco1	16µM*	2.8µM*	?	?	?
Cc1ccc(NC(=O)C(=O)C2C(=O)Nc3ccccc32)cc1 (centres undefined)	.	?	?	12µM*	?
COc1ccc(-c2nc(SCC(=O)NC3CCCCC3)n[nH]2)cc1	.	-10%	-3%	15µM*	-4%
COc1ccc(NC(=O)C2CCCO2)cc1 (centres undefined)	7%	0%	-1%	-13%	5%
O=C(CN1CCC(NC(=O)c2ccccc2Cl)CC1)NCc1ccco1	.	-2%	0%	0%	1%
O=[N+]([O-])c1ccc(-c2c(O)c3ccccc3c3nc4ccccc4nc23)cc1	-69%	0%	2%	-15%	-8%
C[C@H](NC(=O)[C@H]1N2C(=O)c3ccccc3C2SC1(C)C)C(=O)NCC1CCCO1 (some centres undefined)	.	-7%	0%	-1%	0%
COCCN(C(=O)c1ccccc1OC)c1nnc(C)s1	-10%	-2%	-4%	-1%	-1%
CCc1ccc(-n2nc(C)c3c(C(=O)Nc4cc(C)c(Cl)cc4OC)cc(C)nc32)cc1	.	.	.	5%	.
Cc1ccc(NC(=O)Nc2cc(C)on2)cc1	?	?	?	15µM*	-6%
CC(=O)Nc1cccc(OCC(O)Cn2c(C)nc3ccccc32)c1 (centres undefined)	-40%	-2%	-5%	-2%	-7%

Bioassay records (PubChem)
